Hits are enriched below; roughly 21% of the tested compounds scored in any of these assays.
Shiga toxin inh – blocks Shiga toxin action in Vero cells; Vero cells, Shiga toxin protein synthesis inhibition reporter; inhibition, % at 38.7 µM; 9.2% of 290,000 active; AID 2315; in the data active means inhibition mostly above about 28%, no sharp cut-off; inactive means mostly below about 43%; further: 0% is about no effect
HCMV antiviral – human cytomegalovirus inhibition; 4.5% of 410,000 active; activity change, negative = inhibition, % at 57.5 µM; HFF cells, HCMV-luciferase reporter, 72 h; hits give low values; in the data active means activity change below about -60%; inconclusive means no clear call, values can overlap the other calls; inactive means above about -39%; further: on the % scale 0 is the no-effect control and ±100 the full control effect
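Human foreskin fibroblasts infected with luciferase-reporter HCMV at MOI 1 PFU/cell, compounds at two doses. Luciferase measured 72 h post infection; normalized to buffer-only basal and Salinomycin (10uM) controls.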
HCV inhibitor – HCV inhibition. Huh7.5.1 HCVcc-Cre infection, luciferase reporter, 44 h. Potency, µM (highest dose often 41.8 µM), for inactives: at the highest dose activity change, negative = inhibition, actives largely listed as inhibitors. 3.4% of 340,000 active; further: potency means the concentration at half of the fitted maximal effect; on the % scale 0 is the no-effect control and ±100 the full control effect
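Seed cells (1,000/well) for 4 h; treat with compound and infect with HCVcc-Cre, moi about 0.5. Incubate 44 h, then detect luciferase activity.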
Pf growth 96h – P. falciparum growth inhibition at 96 hours. P. falciparum luciferase reporter growth, 96 h. Potency, µM (top dose mostly 28.7 µM), for the others: top-dose activity change, negative = inhibition, most hits filed as inhibitors. 6.9% of 320,000 active. AID 504834; further: potency means the concentration at half of the fitted maximal effect; on the % scale 0 is the no-effect control and ±100 the full control effect
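P. falciparum expressing integrated firefly luciferase grown in erythrocytes (2% hematocrit, 0.05% parasitemia final) with compounds for 96 hours at 37 C, 5% CO2. Growth inhibition read as loss of luminescence after adding luciferase detection reagent.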
CHX counter – affects cycloheximide protein synthesis inhibition readout, counter-screen | cell reporter, cycloheximide protein synthesis inhibition counterscreen | max response, % | 12% of 300,000 active | AID 2314; in the data active means max response mostly above about 13%, no sharp cut-off; inactive means mostly below about 14%; further: read at 38.3 µM for the half of the compounds with a filed dose; 0% is about no effect
Pf growth 48h – P. falciparum growth inhibition at 48 hours (one generation); P. falciparum luciferase growth in erythrocytes, 48 h; Potency, µM (series often up to 28.7 µM), inactives show at the top dose activity change, negative = inhibition, most hits filed as inhibitors; 5.9% of 310,000 active; AID 504832; further: potency means the concentration at half of the fitted maximal effect; on the % scale 0 is the no-effect control and ±100 the full control effect
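Cell-based growth assay: transgenic P. falciparum expressing firefly luciferase, cultured in red cells within RPMI 1640 containing 0.5% w/v Albumax, 24 mM bicarbonate and gentamycin. A drop in luciferase activity indicates inhibition.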
Active calls of the source: *; ? = inconclusive; · = not tested or not shown; + = active, no number; [ ] = dose if it differs, or a comment. Unless noted, the call rests on the fitted dose curve; in most records, active means well fitted inhibition curve with a large enough effect; inconclusive means small, poorly fitted or top-dose-only effect, or another doubt; inactive means no such curve, though single readings can be large or run the other way.

SMILES	Shiga toxin inh	HCMV antiviral	HCV inhibitor	Pf growth 96h	CHX counter	Pf growth 48h
Brc1ccc(-c2ccccc2)cc1	·	8	14%	?	·	39%
CCc1ccccc1NC(=O)C(=O)c1cc(C)n(-c2ccccc2F)c1C	·	8	·	·	·	·
Cc1cccc(CN2CCSCCS2(=O)=O)c1	·	-2	·	·	·	·
CCCC(=O)Nc1ccc(C(N)=O)cc1	3	-7	-5%	50%	3	33%
CC(=O)N1CCc2cc(Br)cc(S(=O)(=O)NCCc3ccc(Cl)cc3)c21	·	3	·	·	·	·
Cn1c(/C=C/c2ccc(Cl)cc2Cl)c([N+](=O)[O-])c(=O)n(C)c1=O	-4	-98*	?	42%	-1	4.7µM*
Cn1c(N/N=C\c2cccc(O)c2)cc(=O)n(C)c1=O	24*	42	6%	52%	19*	30%
CN1CCN(Cc2ccc(Sc3ccc(Cl)cc3)c([N+](=O)[O-])c2)CC1	-4	-71*	?	0.17µM*	-5	?
COc1ccc(C)c2sc(N(CCN(C)C)C(=O)/C=C/c3cccs3)nc12	-10	?	14µM*	?	-1	?
Cc1ccccc1NC(=O)Cn1cc(S(=O)(=O)c2ccccc2)c(=O)c2ccccc21	·	-13	·	·	·	·
COc1cccc(NC(=O)COc2ccc3c(c2)CCC3)c1	38*	32	?	0%	23*	28%
CC(C)(C)OC(=O)NCCCCCNC(=O)c1nc[nH]c1C(=O)NCCCCCNC(=O)OC(C)(C)C	·	-75*	10µM*	·	·	·
N#Cc1c(/N=C/c2ccccc2)oc(-c2ccccc2)c1-c1ccccc1	-3	1	?	-18%	5	?
Clc1ccc(/C=N\Nc2ccccc2)cc1	27*	-8	-5%	?	12	-3%
CCC(=O)N1c2ccc(S(=O)(=O)NCCc3ccc(OC)c(OC)c3)cc2CC1C (stereo unspecified)	-4	25	-14%	12%	-11	-6%
Cc1cc(C(=O)CN2C(=O)NC3(CCCc4ccccc43)C2=O)c(C)n1Cc1ccco1 (stereo unspecified)	3	·	?	·	2	1.7µM*
CCN(CC)S(=O)(=O)c1cccc(C(=O)N/N=C(\C)c2cccs2)c1	74*	0	-11%	68%	31*	157%
CCCSc1ncc(Cl)c(C(=O)Nc2nc3ccc(OCC)cc3s2)n1	·	-10	·	·	·	·
O=C(Nc1cccc2ccccc12)N1CCOCC1	-3	60	-24%	0%	1	9%
CCOc1cc(C(=O)O/N=C(\N)c2ccccn2)cc(OCC)c1OCC	54*	45	?	-17%	53*	?
Cn1c(SCc2ccccc2)nnc1-c1ccc(O)cc1	66*	-24	7%	21%	31*	7%
COc1cccc(C2(O)CC(C(F)(F)F)=NN2C(=O)c2ccccn2)c1 (stereo unspecified)	65*	16	-12%	0.52µM*	38*	43%
Cc1cc(N/N=C/c2ccco2)c2ccccc2n1	61	-30	?	22%	7	19%
CCOc1ccc(/C=N/NC(=O)Cc2csc(Nc3cccc(C(F)(F)F)c3)n2)cc1	-5	?	?	·	7	9.3µM*
O=C(NCCc1c[nH]c2ccccc12)C(=O)c1c[nH]c2ccccc12	-2	-8	6%	?	-6	-7%
SMILES	Shiga toxin inh	HCMV antiviral	HCV inhibitor	Pf growth 96h	CHX counter	Pf growth 48h
C=CCOC(=O)C1=C(C)NC(SCC(=O)Nc2ccccc2)=C(C#N)C1c1ccco1 (stereo unspecified)	11	-15	?	?	6	9.3µM*
C#CCOc1ccc(C2C3=C(COC3=O)Nc3cc4c(cc32)OCO4)cc1OC (stereo unspecified)	-13	-82*	-17%	?	-3	-17%
COc1ccccc1NC(=O)c1sc2nc(-c3cc4ccccc4oc3=O)[nH]c(=O)c2c1C	·	-3	·	·	·	·
COC(=O)c1ccccc1NC(=O)c1ccc(NS(C)(=O)=O)cc1	12	72	11µM*	·	7	19%
O=C(NCCCN1CCOCC1)c1ccc2c(c1)N(Cc1cccc(Cl)c1)C(=O)c1ccccc1S2	·	-89*	·	·	·	·
Cc1onc(-c2c(F)cccc2Cl)c1C(=O)NCc1ccco1	9	16	-2%	1.5µM*	2	-10%
CC(C)CC(=O)NCCNC(=O)c1cc(OCC(F)(F)F)ccc1OCC(F)(F)F	-10	35	5%	·	-3	-2%
O=C(CCC(=O)N1CCN(Cc2ccc(F)cc2)CC1)Nc1nnc(C2CCCCC2)s1	3	?	?	?	-1	-25%
CCc1ccc(OCC(=O)NCc2nc(-c3cccc(C)c3)no2)c(Br)c1	·	-24	·	·	·	·
Cc1ccc(-c2csc(NC(=O)N3CCOCC3)n2)cc1	111*	-33	?	3%	38*	32%
O=C(Nc1ccc(S(=O)(=O)N2CCCCC2)cc1)c1ccco1	1	-26	11%	-8%	1	?
CCOCC(=O)Nc1ccc(S(=O)(=O)N2CCC(c3nc4ccccc4[nH]3)CC2)cc1	·	-10	16%	?	·	10µM*
COc1nnc(-c2ccc(N3CCCCC3)c(NC(=O)c3ccccc3Cl)c2)c2ccccc12	·	-99*	·	·	·	·
Cn1c(NC(=O)c2cccnc2)nc2ccccc21	+	62	13%	17%	38*	?
O=C(c1cccs1)N1CCCC(N2CCN(c3cccc(C(F)(F)F)c3)CC2)C1 (stereo unspecified)	-7	-19	?	-13%	-1	?
COC(=O)C(NC(=O)c1ccco1)(Nc1nc(C2CC2)cs1)C(F)(F)F (stereo unspecified)	-8	-67*	-12%	?	-1	?
O=C(C1=C[C@H](c2ccc(C(F)(F)F)cc2)C[C@H](OCCCCO)O1)N1CCN(Cc2ccccc2)CC1	-11	14	-8%	?	-1	?
Cc1ccc(NCc2cccn2-c2nnc(N3CCC(C(=O)NCc4ccc(F)cc4)CC3)s2)cc1	·	-78*	·	·	·	·
Cc1ccc(S(=O)(=O)Nc2c(C)nn(C)c2C)cc1	-16	3	-20%	9%	-4	·
O=C(CSc1nc2ccccc2o1)N1CCCC1	9	39	6%	42%	13	·
CC(C)n1c(NCc2ccccc2O)nc2ccccc21	-9	18	-27%	33%	2	?
Cc1ccc(OCCC(=O)OCC(=O)Nc2ccc3[nH]c(=O)[nH]c3c2)cc1	·	-5	5%	28%	·	18%

Assay outcomes deposited in PubChem by National Center for Advancing Translational Sciences (NCATS).
